Reference: PubChem BioAssay (NCATS)
Records with an inconclusive call do not appear. Calls of active or inactive are those of the source. Calls follow the shape of the dose curve; as a rule, active = well fitted cell-killing curve with a large enough effect; inconclusive = small, poorly fitted or top-dose-only effect, or effect the other way; inactive = flat fitted curve, though single readings scatter.

Assays:
Experiment in all cases: Primary qHTS to identify gynecologic anti-cancer compounds using libraries of approved drugs and bioactive compounds (AID 1345084); also: nearly all actives have a fitted effect of over 55% in size
[1] = test system: C33A; conditions: Gynecologic cancer cell panel viability, ATPlite luminescence, 48 h; series mostly up to 57.5 µM
Procedure, shortened: (§1)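 Measured: luminescence after ATPlite addition (15 min, RT). Exposure: 48 h, 37 C, 5% CO2.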

[2] = test system: CAOV3; conditions: Gynecologic cancer cell panel viability, ATPlite luminescence, 48 h; series mostly up to 57.5 µM
Procedure, shortened: as §1

[3] = test system: CASKI; conditions: Gynecologic cancer cell panel viability, ATPlite luminescence, 48 h; series mostly up to 57.5 µM
Procedure, shortened: as §1

[4] = test system: Es-2; conditions: Gynecologic cancer cell panel viability, ATPlite luminescence, 48 h; series mostly up to 57.5 µM
Procedure, shortened: as §1

[5] = test system: HeLa; conditions: Gynecologic cancer cell panel viability, ATPlite luminescence, 48 h; series mostly up to 57.5 µM
Procedure, shortened: as §1

[6] = test system: Hek293T; conditions: Gynecologic cancer cell panel viability, ATPlite luminescence, 48 h, control line for the selectivity index; series mostly up to 57.5 µM
Procedure, shortened: as §1

[7] = test system: JEG-3; conditions: Gynecologic cancer cell panel viability, ATPlite luminescence, 48 h; series mostly up to 57.5 µM
Procedure, shortened: as §1

[8] = test system: OV90; conditions: Gynecologic cancer cell panel viability, ATPlite luminescence, 48 h; series mostly up to 57.5 µM
Procedure, shortened: as §1

[9] = test system: PA-1; conditions: Gynecologic cancer cell panel viability, ATPlite luminescence, 48 h; series mostly up to 57.5 µM
Procedure, shortened: as §1

[10] = test system: SKOV3; conditions: Gynecologic cancer cell panel viability, ATPlite luminescence, 48 h; series mostly up to 57.5 µM
Procedure, shortened: as §1

[11] = test system: Tov-21-G; conditions: Gynecologic cancer cell panel viability, ATPlite luminescence, 48 h; series mostly up to 57.5 µM
Procedure, shortened: as §1

[12] = test system: Tov112D; conditions: Gynecologic cancer cell panel viability, ATPlite luminescence, 48 h; series mostly up to 57.5 µM
Procedure, shortened: as §1
% is scaled to controls: 0 for no effect and ±100 for the full control effect.

C[C@@H]([C@@H](O)c1ccc(O)cc1)N1CCC(O)(c2ccccc2)CC1
inactive: Potency [1] | Potency [2] | Potency [3] | Potency [4] | Potency [5] | Potency [6] | Potency [7] | Potency [8] | Potency [9] | Potency [10] | Potency [11] | Potency [12]

CC12CCC3c4ccc(OC5OC(C(=O)O)C(O)C(O)C5O)cc4CCC3C1CCC2O (stereo not drawn)
inactive: Potency [1] | Potency [2] | Potency [3] | Potency [4] | Potency [5] | Potency [6] | Potency [7] | Potency [8] | Potency [9] | Potency [10] | Potency [11] | Potency [12]

O=C(O)/C=C/c1ccc(O)c(O[C@@H]2O[C@H](CO)[C@@H](O)[C@H](O)[C@H]2O)c1
inactive: Potency [1] | Potency [2] | Potency [3] | Potency [4] | Potency [5] | Potency [6] | Potency [7] | Potency [8] | Potency [9] | Potency [10] | Potency [11] | Potency [12]

COc1cccc2cc3c(c(O[C@@H]4O[C@H](CO[C@@H]5O[C@H](CO)[C@@H](O)[C@H](O)[C@H]5O)[C@@H](O)[C@H](O)[C@H]4O)c12)C(C)OC3=O (stereo partly drawn)
inactive: Potency [1] | Potency [2] | Potency [3] | Potency [4] | Potency [5] | Potency [6] | Potency [7] | Potency [8] | Potency [9] | Potency [10] | Potency [11] | Potency [12]

CNS(=O)(=O)CC1CCC(N(C)c2ncnc3[nH]ccc23)CC1 (stereo not drawn)
inactive: Potency [1] | Potency [2] | Potency [3] | Potency [4] | Potency [5] | Potency [6] | Potency [7] | Potency [8] | Potency [9] | Potency [10] | Potency [11] | Potency [12]

COc1cc(/C=C/C(=O)O[C@H]2[C@H](O)[C@@H](CO)O[C@@]2(CO)O[C@H]2O[C@H](CO)[C@@H](O)[C@H](O)[C@H]2O)ccc1O
inactive: Potency [1] | Potency [2] | Potency [3] | Potency [4] | Potency [5] | Potency [6] | Potency [7] | Potency [8] | Potency [9] | Potency [10] | Potency [11] | Potency [12]

C=C1C(O)CC2C(C(=O)O)=COC(O[C@@H]3O[C@H](COC(=O)/C=C/c4ccc(O)cc4)[C@@H](O)[C@H](O)[C@H]3O)C12 (stereo partly drawn)
inactive: Potency [1] | Potency [2] | Potency [3] | Potency [4] | Potency [5] | Potency [6] | Potency [7] | Potency [8] | Potency [9] | Potency [10] | Potency [11] | Potency [12]

CCc1ccc(Cc2ccc3c(c2)[C@]2(OC3)O[C@H](CO)[C@@H](O)[C@H](O)[C@H]2O)cc1
inactive: Potency [1] | Potency [2] | Potency [3] | Potency [4] | Potency [5] | Potency [6] | Potency [7] | Potency [8] | Potency [9] | Potency [10] | Potency [11] | Potency [12]

C=CC(C)(O)CC/C=C(\C)C(=O)OC1C(O)C(CO)OC(OC(=O)C23CCC(C)(C)CC2C2=CCC4C5(C)CCC(OC6OC(COC7OCC(OC(C)=O)C(O)C7OC7OC(COC(C)=O)C(O)C(O)C7O)C(O)C(O)C6O)C(C)(C)C5CCC4(C)C2(C)C(O)C3O)C1OC1OCC(OC2OCC(O)C(OC3OCC(O)C(O)C3O)C2O)C(O)C1O (stereo not drawn)
inactive: activity change, negative = cytotoxicity [1] 7.05% [at 6.55 µM] | activity change, negative = cytotoxicity [2] -2.2% [at 6.55 µM] | activity change, negative = cytotoxicity [3] -3.55% [at 6.55 µM] | activity change, negative = cytotoxicity [4] 1.1% [at 6.55 µM] | activity change, negative = cytotoxicity [5] 16.6% [at 6.55 µM] | activity change, negative = cytotoxicity [6] 1.48% [at 6.55 µM] | activity change, negative = cytotoxicity [7] -3.21% [at 6.55 µM] | activity change, negative = cytotoxicity [8] -14.1% [at 6.55 µM] | activity change, negative = cytotoxicity [9] -0.479% [at 6.55 µM] | activity change, negative = cytotoxicity [10] 20.9% [at 6.55 µM] | activity change, negative = cytotoxicity [11] 0.14% [at 6.55 µM] | activity change, negative = cytotoxicity [12] -2.19% [at 6.55 µM]

CCCN1CCN(c2ccc(C(=O)NC3(C(=O)NCC#N)CCCCC3)cc2)CC1
inactive: Potency [1] | Potency [2] | Potency [3] | Potency [4] | Potency [5] | Potency [6] | Potency [7] | Potency [8] | Potency [9] | Potency [10] | Potency [11] | Potency [12]

COc1ccc([C@@]2(O)c3c(ccc4c3OC(C)(CCC=C(C)C)C=C4)NC(=O)[C@@H]2OC)cc1 (stereo partly drawn)
inactive: Potency [1] | Potency [2] | Potency [3] | Potency [4] | Potency [5] | Potency [6] | Potency [7] | Potency [8] | Potency [9] | Potency [10] | Potency [11] | Potency [12]

CC(O)CO[C@@H]1O[C@H](CO)[C@@H](O)[C@H](O)[C@H]1O (stereo partly drawn)
inactive: Potency [1] | Potency [2] | Potency [3] | Potency [4] | Potency [5] | Potency [6] | Potency [7] | Potency [8] | Potency [9] | Potency [10] | Potency [11] | Potency [12]

C/C=C1\[C@H](OC2OC(COC3OC(CO)C(O)C(O)C3O)C(O)C(O)C2O)OC=C(C(=O)OC)[C@H]1CC(=O)OCCc1ccc(O)cc1 (stereo partly drawn)
inactive: Potency [1] | Potency [2] | Potency [3] | Potency [4] | Potency [5] | Potency [6] | Potency [7] | Potency [8] | Potency [9] | Potency [10] | Potency [11] | Potency [12]

CC(=O)N[C@H]1[C@H](O[C@H]2CC[C@@]3(C)C(CC[C@]4(C)C3CC=C3[C@@H]5CC(C)(C)CC[C@]5(C(=O)OC5OCC(O)C(O)C5O)CC[C@]34C)C2(C)C)O[C@H](COC2OC(C)C(O)C(OC3OC(C)C(O)C(O)C3O)C2O)[C@@H](O)[C@@H]1O (stereo partly drawn)
inactive: activity change, negative = cytotoxicity [1] -0.0854% [at 11.6 µM] | activity change, negative = cytotoxicity [2] 0.431% [at 11.6 µM] | activity change, negative = cytotoxicity [3] 5.69% [at 11.6 µM] | activity change, negative = cytotoxicity [4] 4.54% [at 11.6 µM] | activity change, negative = cytotoxicity [5] 1.75% [at 11.6 µM] | activity change, negative = cytotoxicity [6] 4.04% [at 11.6 µM] | activity change, negative = cytotoxicity [7] 1.81% [at 11.6 µM] | activity change, negative = cytotoxicity [8] 3.41% [at 11.6 µM] | activity change, negative = cytotoxicity [9] 5.97% [at 11.6 µM] | activity change, negative = cytotoxicity [10] 2.42% [at 11.6 µM] | activity change, negative = cytotoxicity [11] 2.63% [at 11.6 µM] | activity change, negative = cytotoxicity [12] 7.32% [at 11.6 µM]
